The sample as a whole holds a higher share of hits than the screen did.
CBX7 inh: blocks human CBX7 binding to H3K27me3 peptide; AlphaScreen His6-CBX7 / biotin-H3K27me3 peptide binding; active compounds read low; normalised signal (fraction of DMSO) (no concentration beside the values); AID 1224903; 66,000 tested, 1.1% active; O95931; in the data active = normalised signal below about 0.5
Target sequence (O95931 whole entry, looked up): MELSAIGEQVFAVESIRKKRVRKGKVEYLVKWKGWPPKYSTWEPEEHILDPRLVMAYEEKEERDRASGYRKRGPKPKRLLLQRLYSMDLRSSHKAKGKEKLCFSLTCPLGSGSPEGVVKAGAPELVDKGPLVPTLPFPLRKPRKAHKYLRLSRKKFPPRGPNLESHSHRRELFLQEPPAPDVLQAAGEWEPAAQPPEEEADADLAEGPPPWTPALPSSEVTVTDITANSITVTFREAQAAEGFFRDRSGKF
* = called active by the depositor; ! = not confirmed by another sample.

SMILES | CBX7 inh
CC1(C)CC(=O)N(CC(=O)N2CCCC2)c2ccccc2S1(=O)=O | 1
CCOC(=O)c1c(NC(=O)c2nn3c(C(F)(F)F)cc(-c4ccc(Cl)cc4)nc3c2Cl)sc2c1CCCC2 | 0.86
CCC(=O)N1c2ccc(S(=O)(=O)NCCN3CCN(c4ccccc4F)CC3)cc2CC1C (stereo unspecified) | 1
CCN(CC)CCCNC(=O)CCC(=O)Nc1ccc2nc(N3CCOCC3)cc(C)c2c1 | 1.1
OC(COc1ccccc1Cl)Cn1cnc2ccccc21 (stereo unspecified) | 0.25*
COc1ccc(OC)c(NC(=O)CSc2nccn2-c2cccc(C)c2C)c1 | 0.69
CN(CCNC(=O)c1ccc2nc(N3CCOCC3)sc2c1)C1CCCCC1 | 1.1
O=C(COc1cccc2cccnc12)N1c2ccccc2CCc2ccccc21 | 0.68
COc1ccc(C(NC(=O)CCc2ccccc2)c2ccc3cccnc3c2O)cc1 (stereo unspecified) | 0.082*
Cc1cccc(Nc2nc3ccccc3nc2-n2nc(C)cc2C)c1 | 2.6
COc1ccc(NC(=O)CC2Sc3ccccc3NC2=O)c(OC)c1 (stereo unspecified) | 1.1
Cc1cc(C)c(S(=O)(=O)Nc2cccc3cccnc23)c(C)c1 | 1.3
CCOCCCNC(=O)Cn1ncc2c1-c1ccccc1OC2 | 1.1
CC(NS(=O)(=O)c1cccc2cccnc12)c1ccccc1 (stereo unspecified) | 1
Cc1cc2ncn(CC(O)COc3ccccc3C)c2cc1C (stereo unspecified) | 0.17*
CCOC(=O)c1cnc2ccc(OC)cc2c1Nc1ccc(OC)cc1 | 0.58
O=C(COc1ccc(F)cc1)Nc1c(C(=O)c2ccc(Br)cc2)oc2ccccc12 | 1.1
CC1CCCCC1NC(=O)CN1C(=O)CSc2ccc(S(=O)(=O)N3CCOCC3)cc21 (stereo unspecified) | 0.91
CC1CN(S(=O)(=O)c2ccc(C(=O)Nc3nc(-c4ccncc4)cs3)cc2)CC(C)O1 (stereo unspecified) | 0.99
O=C(NC1CCCC1)c1cc(-c2cccnc2)nc2ccc(S(=O)(=O)N3CCCCCC3)cc12 | 1
Oc1cccc(-c2nc(-c3ccccc3)c(-c3ccccc3)[nH]2)c1 | 0.34*
Cc1nc2cc(-c3ccc(Cl)cc3)nn2c(C)c1CCC(=O)NC(C)c1ccccc1 (stereo unspecified) | 1.2
CN(C)c1ccc(NC(=O)Cn2c(SCc3cccc(F)c3)nc3ccncc32)cc1 | 0.82
CC(C)(C)NCC(=O)Nc1c2c(nc3c1CCC3)CCCC2 | 1
Cc1oc(-c2ccccc2F)nc1CN1CCCC(C(=O)NC2CC2)C1 (stereo unspecified) | 1
SMILES | CBX7 inh
COc1ccc(-n2ncc3c(NC(c4ccccc4)c4ccccc4)ncnc32)cc1 | 0.95
COc1ccc(N2Cc3cccc(C(=O)NCCCN4CCCC4=O)c3C2=O)cc1 | 0.98
O=C1CC(NCCc2ccccn2)C(=O)N1c1ccc(Cl)cc1 (stereo unspecified) | 0.17*
CCC(=O)N1CCc2cc(S(=O)(=O)CCC(=O)Nc3c(CC)cccc3CC)ccc21 | 1.1
CCOC(=O)C1CCCc2c1[nH]c1c(C(=O)NCc3ccccc3)cccc21 (stereo unspecified) | 0.57
CCCCN(CC)S(=O)(=O)c1ccc(C(=O)Nc2nnc(-c3cccs3)o2)cc1 | 0.9
Cc1ccc(-c2csc(N3CCN(Cc4ccc5c(c4)OCO5)CC3)n2)cc1 | 0.88
Cc1ccc(Nc2nnc(C(C)(C)C)c(=O)[nH]2)cc1 | 1.3
O=C(CSc1nccn1-c1cccc(Cl)c1)Nc1nc2ccccc2s1 | 1.1
N#Cc1nc(COc2ccc(Cl)cc2)oc1N1CCCCC1 | 0.76
COc1ccc(N2CCN(c3oc(COc4cccc(C)c4)nc3C#N)CC2)cc1 | 0.49*
Cc1cccc(N(Cc2nnc3n2CCCCC3)C(=O)Nc2ccccc2)c1C | 1
Cc1cccc(N2CCN(C(=O)c3ccc4c(c3)N(Cc3ccccc3)CCS4)CC2C)c1 (stereo unspecified) | 0.79
CCCCNC(=O)c1sc2nc(-c3ccccc3)cn2c1C | 1.1
Cc1cc(C)cc(NC(=O)CSc2oc(-c3ccc(F)cc3)nc2S(=O)(=O)c2ccccc2)c1 | 0.96
OC1COCc2nc3ccccc3n2C1 (stereo unspecified) | 1
CCOC(=O)N1CCN(C(=O)CSc2nnc(CNC(=O)c3cccs3)o2)CC1 | 1.1
CCC(=O)Nc1nc(C)c(-c2csc(Nc3ccc(C(=O)O)cc3)n2)s1 | 0.088*!
CC(C)CC(=O)NC(c1ccccc1)c1ccc2cccnc2c1O (stereo unspecified) | 0.044*
CCOc1ccccc1CNC(=O)CCCc1cn(C)c2ccccc12 | 0.38*
COc1ccc(-c2ccc(=O)n(CC(=O)Nc3ccc(F)c(Cl)c3)n2)cc1 | 1.1
Cc1ccc(C)c(N2CCN(S(=O)(=O)c3ccc4c(c3)CCN4C(=O)C3CCC3)CC2)c1 | 0.99
COc1ccc(-c2noc(-c3ccc(Br)cc3)n2)cc1OC | 1.3
COc1ccccc1CNC(=O)c1ccc2c(c1)ncn2-c1ccc(C)c(Cl)c1 | 0.86
COc1ccc(N2Cc3cccc(C(=O)Nc4ccccc4OC)c3C2=O)cc1 | 0.96
SMILES | CBX7 inh
CCCn1cnc2cc(NCc3ccccc3Cl)ccc21 | 0.84
c1ccc2cc(-c3csc(Nc4ccc5c(c4)OCO5)n3)ccc2c1 | 0.5*
CCc1nnc(NC(=O)c2ccc(S(=O)(=O)N(C)c3ccccc3)cc2)o1 | 0.68
O=C(c1ccc(S(=O)(=O)N2CCOCC2)cc1)N1CCCCC1c1cccnc1 (stereo unspecified) | 1
N#Cc1nc(COc2ccc(Br)cc2)oc1N1CCCC1 | 0.47*
COc1ccc(-c2csc(Nc3ccc(C)c(Cl)c3)n2)cc1F | 0.39*!
CN(C)S(=O)(=O)c1ccc(C(=O)Nc2nnc(-c3cccs3)o2)cc1 | 0.22*
O=C(CSc1ncnc2ccccc12)N1CCC(Cc2ccccc2)CC1 | 1
COc1ccc(Nc2c3c(nc4ccc(Cl)cc24)CCC3)c(OC)c1 | 0.94
CC1(C)CC(NC(=O)Nc2ccc(F)cc2)CCO1 (stereo unspecified) | 0.99
Cc1cccc(-c2cc(C(=O)NCCc3cccc(Cl)c3)c3ccccc3n2)c1 | 0.97
Cc1ccccc1NC(=O)c1cnc(Nc2nc3ccccc3o2)nc1C | 0.17*
Brc1ccc2nc(-c3ccccn3)c(Nc3ccc4c(c3)OCO4)n2c1 | 0.66
O=C(COc1ccc(Cl)cc1)Nc1ccccc1-c1nc2ccccc2[nH]1 | 0.9
Cc1ccc(Nc2nc(-c3ccc(Cl)cc3)cs2)cc1C | 0.77
CN(C)S(=O)(=O)c1ccc(C(=O)Nc2nnc(-c3ccc(F)cc3)o2)cc1 | 0.044*
CCOC(=O)c1cc(-c2ccccc2)n(CCC(=O)Nc2ccccc2C)c1C | 1
COc1ccc(Cc2noc(-c3cc(-c4ccncc4)nc4ccccc34)n2)cc1 | 0.49*
CC(=O)Nc1ccc(Nc2nc(-c3sc(NC(C)=O)nc3C)cs2)cc1 | 0.92
Cc1cc(NC(=O)CNC2CCCCC2)c2ccccc2n1 | 1
COc1ccccc1-c1nnc(SCC(=O)Nc2nccs2)o1 | 0.94
CCC(=O)N1CCc2cc(S(=O)(=O)NC(C)CC)ccc21 (stereo unspecified) | 1.2
O=C(Nc1cccnc1)C1(S(=O)(=O)c2ccc(Cl)cc2)CC1 | 1
COc1ccc(C(O)Cn2c(=N)n(CCCN(C)C)c3ccccc32)cc1 (stereo unspecified) | 0.95
COc1ccccc1C(CCNCc1ccc2c(c1)OCO2)c1ccc2c(c1)OCO2 (stereo unspecified) | 0.79
SMILES | CBX7 inh
COc1ccc(NC(=O)C(=O)NCCc2ccccc2)cc1OC | 1.1
COc1ccc(CNC(=O)c2cc3c([nH]c2=O)CC(C)(C)CC3=O)cc1 | 1.2
CCCCn1cnc2cc(NCc3cccc(OC)c3OC)ccc21 | 0.54
COc1ccc(-c2csc(NC(=O)c3cccc(Oc4ccccc4)c3)n2)c(OC)c1 | 0.91
CCCCCC1CCc2nc(-c3ccc(F)cc3)ccc2C1 (stereo unspecified) | 1.4
COCCN(CCOC)S(=O)(=O)c1ccc(C(=O)Nc2nnc(COC)o2)cc1 | 0.58
